# PubChem BioAssay (NCI)
# About 83,000 compounds went through this panel and 20% of them were active in at least one assay; those are over-represented in the sample as a whole.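 Single-dose data. Exposure time 48 hours. Values below 10 considered active.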 A number with no mark means an inactive call. Active and inactive are the calls of the source.
# Columns and labels:
# Assay in all cases: NCI-60 one-dose screen, 48 h (100 = growth as untreated, 0 = no growth, -100 = all killed)
# Conditions in all cases: 10 µM unless noted
# NCI-H23 lung = tested on: NCI-H23 lung
# NCI-H226 lung = tested on: NCI-H226 lung
# NCI-H322M lung = tested on: NCI-H322M lung
# HOP-62 NSCLC = tested on: HOP-62 NSCLC
# NCI-H460 lung = tested on: NCI-H460 lung
# HOP-92 NSCLC = tested on: HOP-92 NSCLC
# NCI-H522 lung = tested on: NCI-H522 lung
# A549/ATCC NSCLC = tested on: A549/ATCC NSCLC
# 786-0 renal = tested on: 786-0 renal
# COLO 205 colon = tested on: COLO 205 colon
Compound,growth (NCI-H23 lung),growth (NCI-H226 lung),growth (NCI-H322M lung),growth (HOP-62 NSCLC),growth (NCI-H460 lung),growth (HOP-92 NSCLC),growth (NCI-H522 lung),growth (A549/ATCC NSCLC),growth (786-0 renal),growth (COLO 205 colon)
O=C(/C=C/c1sc(Cl)nc1Cl)c1ccc(Br)cc1,85.8%,81.6%,100%,97.3%,103%,90.2%,86.6%,96.1%,92.2%,78.8%
O=C1NC(=O)C(Cn2cnc3ccccc32)N1 (stereo not given),98.4%,103%,99%,102%,101%,97.4%,95.9%,97.8%,99.2%,107%
[O-][n+]1c2ccccc2[n+]([O-])c2c3ccccc3[nH]c21,71.5%,-0.987% (active),66.9%,26.2%,5.29% (active),66.5%,57.5%,30.6%,71%,69.8%
O=c1[nH]c2c(ccc3cnccc32)c2c1CCC2,-64.6% (active),-6.54% (active),-11.7% (active),-3.9% (active),-4.19% (active),-17.1% (active),-33.6% (active),14.9%,12.6%,-77.4% (active)
CC(=O)CC(c1ccccc1)c1c(C)[nH]c2ccccc12 (stereo not given),81.9%,89.7%,100%,93.1%,106%,94.3%,94.4%,99.5%,104%,107%
c1ccc2cc(C[n+]3ccn(CCCCCCCCCCCCn4cc[n+](Cc5ccc6ccccc6c5)c4)c3)ccc2c1,-80.3% (active),-42.1% (active),-18.4% (active),-58% (active),-69.9% (active),-68.2% (active),-74.2% (active),-74.2% (active),1.28% (active),-67.5% (active)
CN1C(=C2C(=O)OC(C)(C)OC2=O)CCC1C(=O)NCc1ccc(Cl)cc1Cl (stereo not given),97.9%,79.1%,107%,85.4%,100%,85.3%,54.2%,79.5%,103%,103%
Oc1ccc(-c2nc3ccc4[nH]ncc4c3c3c2CCCC3)c2cccnc12,-7.85% (active),-2.05% (active),11.3%,5.46% (active),-21.7% (active),-16.7% (active),15%,-34% (active),2.06% (active),-11.6% (active)
O=c1ccn(Cc2cn(-c3c4ccccc4nc4ccccc34)nn2)c(=O)[nH]1,94%,102%,99.2%,97.7%,96.5%,84.7%,-57.4% (active),91.2%,90.9%,108%
Cc1cccc2c3c(sc12)C(c1ccc(Cl)cc1)C(C#N)=C(N)O3 (stereo not given),21.4%,26.4%,49.1%,38.7%,9.2% (active),89.7%,13.7%,30.1%,29%,-21.2% (active)
c1ccc(-c2nc3sc(-c4ccccc4)cn3n2)cc1,83.5%,72.2%,88.2%,66.7%,93.3%,74.4%,80.8%,89.6%,105%,94.5%
O=c1[nH][n+](-c2ccc(Br)cc2)no1,88.8%,72.5%,72.2%,75.5%,28.3%,84.1%,49.3%,48.1%,59%,56.2%
Cc1c(C(=O)/C=C/Nc2c(Cl)cc(S(N)(=O)=O)cc2Cl)sc2nc3ccccc3n12,99.8%,99.6%,107%,107%,104%,111%,89.9%,103%,107%,110%
O=c1c2cc(F)ccc2sc2c(NCCO)nc3ccccc3c12,95.6%,103%,99.7%,105%,112%,110%,91.1%,101%,104%,114%
O=C(CCCCCCSc1nc(-c2ccccc2)cc(-c2ccccc2)n1)NO,27.6%,56%,45%,29.5%,24.4%,7.75% (active),-0.297% (active),27.4%,65%,25.7%
c1cc(-c2nnc(SSc3ncnc4nc[nH]c34)o2)ccn1,43%,53.5%,55.9%,52.4%,48.4%,52.9%,6.68% (active),92.5%,13.8%,67.7%
Cc1cccc(OCC(O)CN2CCN(c3ccc(Cl)cc3)CC2)c1 (stereo not given),95.2%,112%,125%,118%,108%,80%,109%,98.5%,96.5%,96.7%
CCCCCCN(CCCCCC)c1ccc(/C=C2/SC(=O)NC2=O)c(C)c1,76.5%,104%,87%,110%,81.3%,13.9%,77.4%,73.2%,77.6%,109%
O=C(CSc1nc2ccccc2[nH]1)Nc1cccc(Cl)c1,98.4%,101%,96.3%,94.9%,103%,90.6%,89%,111%,101%,108%
C[C@H](C(=O)Nc1ccc(S(N)(=O)=O)cc1)S(=O)(=O)c1ccccc1,94.3%,98%,108%,87.6%,108%,94%,90.7%,102%,101%,107%
CCCCCCCCCCCCCCCCCCOc1ccccc1CC(=O)OCC[N+](CC)(CC)CC,13.1%,53.7%,70.6%,41%,34.6%,6.81% (active),10.5%,29.3%,22.6%,-27.3% (active)
NCCNc1nc2ccccc2c2c(=O)c3cc(F)ccc3sc12,84.9%,96%,72.6%,76.5%,12.2%,59.1%,79.4%,66.1%,73.5%,-1% (active)
CCOC(=O)c1c2c(n(-c3ccc(C#N)cc3)c1-c1ccccc1)C=CCC2,89.3%,96.5%,91.6%,83.3%,98.9%,98.4%,72.1%,91.1%,101%,87.2%
C/C=C(\C)C(=O)N[C@H]1[C@@H](OC(C)=O)C[C@]2(C)C3CC[C@@]4(C)C(CC[C@@H]4C(C)N(C)C)C3CCC2[C@H]1O (stereo not given in full),74.4%,101%,67.7%,91.9%,59%,71%,99.4%,78.5%,66.1%,75.8%
CCCCCCNC(=O)Oc1ccc(/C(=C(\C)c2ccc(Cl)cc2)c2ccc(OCCCN(C)C)cc2)cc1,80.5%,110%,81.7%,97%,32.7%,58.6%,83.7%,63.5%,56.8%,23.8%
CCCCCCn1c(-c2ccc(C(=O)O/N=C(\N)c3ccc4c(c3)OCO4)cc2)nc(-c2ccccc2)c1-c1ccccc1,-30.8% (active),64.6%,73.9%,64.8%,4.23% (active),-57.5% (active),-58.9% (active),-25.3% (active),-65.9% (active),35.7%
O=[N+]([O-])c1ccccc1NCSc1ccc(Cl)cc1,91.2%,91%,98.1%,124%,95.8%,78.3%,90.7%,91.3%,87.6%,116%
